Experimental data published in ChEMBL document CHEMBL3433997, “St. Jude Leishmania screening dataset” (2016).

molecular target: Glucose transporter (Leishmania mexicana) (UniProt O61059); assay: ST_JUDE_LEISH: Cytotoxicity at 2uM final concentration against transgenic Leishmania Mexicana promastigotes LmGT2 that are glucose transport deficient and complemented with the L. Mexicana glucose transporter 2. Activity is measured by DNA content using SYBR green in vitro; type: functional

`O=C(Nc1ccc2c(c1)CNCC2)c1ccc(-c2ccc(Cl)cc2)cc1` was tested. Which inhibition did it give?
Its inhibition is 84%.

Which inhibition does the source give for `COc1ccc(NC(=O)c2ccc(OCCCCCCCOc3ccc(C(=O)Nc4ccc(OC)c(N5CCN(C)CC5)c4)cc3)cc2)cc1N1CCN(C)CC1` here?
Its inhibition is 1.11%.

For `CCn1c(-c2nonc2N)nc2cnc(Oc3cccc(NC(=O)c4ccc(OCCN5CCCC5)cc4)c3)cc21`, which inhibition is on record?
The inhibition was 7.84%.

Which inhibition does the source give for `CCOc1cc(C(=O)NCc2ccc(Cl)c(Cl)c2)ccc1-c1nc2cc(Cl)ccc2[nH]1` here?
Its inhibition is 7.21%.

`Cc1ccc(Cn2nc(Cl)c(N3CCCNCC3)cc2=O)cc1NC(=O)Nc1ccc(-c2ccccc2)cc1` was tested. Which inhibition did it give?
Its inhibition is -1.28%.

`O=C(OCC1CCN(Cc2ccccc2)C1)c1ccc(Cl)cc1` (stereo not given) was tested. Which inhibition did it give?
Its inhibition is 2.14%.

With `Cc1ccc(NC(=O)NCCCCCN2CCC(c3c[nH]c4ccccc34)CC2)cc1I` as the compound, how does the inhibition read?
The inhibition was 3.15%.

How did the inhibition turn out when `O=C(Nc1cccc(Cl)c1Cl)NC1CCN(Cc2cccc(O)c2)CC1` was run?
The inhibition was 2.32%.

How did the inhibition turn out when `O=C(NCc1ccccc1)c1ccc(C(=O)NCC2CNCCO2)cc1` (stereo not given) was run?
The inhibition was 9.54%.

How did the inhibition turn out when `CC(C)C(C)(C#N)NC(=O)CSc1nc2ccc([N+](=O)[O-])cc2s1` (stereo not given) was run?
Its inhibition is -1.55%.

How did the inhibition turn out when `COC(=O)c1cccc(CNCc2ccc(-c3ccc(-c4nc5cc(F)ccc5[nH]4)cc3)cc2)c1` was run?
Its inhibition is 4.98%.

`Cc1nc2ccc(-c3ccc(OC(F)(F)F)cc3)cc2c(O)c1C#N` was tested. Which inhibition did it give?
The inhibition was -1.44%.

Which inhibition does the source give for `COc1cc2nc(NCCc3ccccc3)nc(NCc3cc(C)no3)c2cc1OC` here?
Its inhibition is 2.42%.

Which inhibition does the source give for `Cc1ccc(C(=O)Nc2ccc(OC3CCN(CCC(C)C)C3)c(Cl)c2)cc1` (stereo not given) here?
The inhibition was 3.43%.

With `O=C(c1ccc(F)c2ccccc12)N1CCc2cc3nccc(N4CCN5CCC[C@H]5C4)c3cc21` as the compound, how does the inhibition read?
The inhibition was 0.27%.

How did the inhibition turn out when `O=C(/C=C/c1ccc(C(F)(F)F)cc1)NCCCCCN1CCC(c2c[nH]c3ccccc23)CC1` was run?
The inhibition was 0%.

For `O=C(Nc1ccc(NC2=NCCN2)cc1)c1ccc(C(=O)Nc2ccc(NC3=NCCN3)cc2)cc1`, which inhibition is on record?
The inhibition was 6.75%.

With `O=C(Nc1ccc(C(=O)N2CCN(CCN3CCN(c4cccc(C(F)(F)F)c4)CC3)CC2)cc1)c1ccc(C(F)(F)F)cc1` as the compound, how does the inhibition read?
The inhibition was 1.69%.

With `CCCCOc1c(CNCCCCCCNCc2ccc3ccccc3c2OCCCC)ccc2ccccc12` as the compound, how does the inhibition read?
The inhibition was 85.2%.

Which inhibition does the source give for `CCCCOc1ccc(C(=O)C(CCC(CNC(C)(C)C)C(=O)c2ccc(OCCCC)cc2)CNC(C)(C)C)cc1` (stereo not given) here?
The inhibition was 31.8%.

`CN(C)CCN(C)Cc1ccc(-c2ccc3c(Nc4ccc(Oc5ccccn5)cc4)ccnc3c2)o1` was tested. Which inhibition did it give?
The inhibition was -2.18%.

For `O=C1OC2(CN1CC1CCN(Cc3ccc(O)cc3Cl)C1)c1ccccc1-c1ccccc12` (stereo not given), which inhibition is on record?
Its inhibition is 2.67%.

With `CC(C)(C)c1ccc(C(=O)NC2CCC(CCN3CCc4ccc(S(C)(=O)=O)cc4CC3)CC2)cc1C(F)(F)F` (stereo not given) as the compound, how does the inhibition read?
Its inhibition is 6.75%.

`CC1(C)N=C(N)N=C(N)C1c1ccc(Cl)c(Cl)c1` (stereo not given) was tested. Which inhibition did it give?
Its inhibition is 1.36%.

How did the inhibition turn out when `FC(F)(F)c1ccc2[nH]c(-c3ccc(-c4cccc(CNCc5ccccc5)c4)s3)nc2c1` was run?
The inhibition was 1.82%.

How did the inhibition turn out when `COc1cccc(CNC(=O)NC2CCN(c3ccnc(Nc4ccc(F)cc4)n3)C2)c1` (stereo not given) was run?
The inhibition was -1.51%.

For `CCN(CC)CCCC(C)Nc1ccnc2cc(Cl)ccc12` (stereo not given), which inhibition is on record?
Its inhibition is 1.51%.

With `O=[N+]([O-])c1cccc(CNCC2CCC(CNCc3cccc([N+](=O)[O-])c3)CC2)c1` (stereo not given) as the compound, how does the inhibition read?
The inhibition was 1.26%.

With `O=C(NC(c1ccc(Cl)cc1)c1ccc2cccnc2c1O)c1ccccc1` (stereo not given) as the compound, how does the inhibition read?
The inhibition was -2.91%.

With `O=C(N[C@@H](CC1CCCCC1)C(=O)NCCN1CCOCC1)c1ccc(O)c(-c2ccc(Cl)c(Cl)c2)c1` as the compound, how does the inhibition read?
The inhibition was 0.27%.

Which inhibition does the source give for `COc1cc2c(cc1C(F)(F)F)N(C(=O)Nc1cc(F)cc(-c3cncnc3)c1)CC2` here?
Its inhibition is 0.07%.

`Cc1cccc2c1NC(=O)/C2=N/NC(=S)N(C)C` was tested. Which inhibition did it give?
Its inhibition is 2.09%.

How did the inhibition turn out when `NC(=O)c1ccsc1NC(=O)CNC(c1ccc(F)cc1)c1cccs1` (stereo not given) was run?
The inhibition was 2.8%.

Which inhibition does the source give for `O=C(Nc1cccc(-c2csc(-c3nc4ccccc4[nH]3)c2)c1)c1ccncc1` here?
Its inhibition is 6.69%.

For `COc1ccc2ccccc2c1CNCC1CCN(CC2CCCCC2)CC1`, which inhibition is on record?
Its inhibition is -1.88%.

Which inhibition does the source give for `CCCNC(=O)c1cncc(-c2ccc(CNCCCc3ccccc3)cc2)c1` here?
The inhibition was 0.59%.

For `Cc1cccc2nc(-c3ccc(-c4ccc(CN5CCN(C6CCN(C)CC6)CC5)cc4)s3)[nH]c12`, which inhibition is on record?
Its inhibition is -2.96%.

Which inhibition does the source give for `CCn1c(Sc2ccc(C#N)c([N+](=O)[O-])c2)nnc1-c1ccc(Cl)cc1` here?
Its inhibition is 1.39%.

`Fc1ccc(Nc2ccnc3cc(-c4ccc(CNCCN5CCOCC5)o4)ccc23)c(Cl)c1` was tested. Which inhibition did it give?
Its inhibition is 2.34%.

For `COc1cc(-c2nc3ccc(N4CCN(C)CC4)cc3[nH]2)cc(OC)c1OC`, which inhibition is on record?
The inhibition was 4.21%.
